Experimental data reported in PubChem BioAssay (NCATS).
Inconclusive results are not listed. Active and inactive are the calls of the source. Unless noted, the call rests on the fitted dose curve; in most records, active means well fitted curve in the direction sought with a large enough effect; inconclusive means small, poorly fitted or top-dose-only effect, or another doubt; inactive means no such curve, though single readings can be large; an effect the other way counts as inactive or inconclusive.

How the values were obtained:
[1] = P-glycoprotein substrates identified in KB-8-5-11 adenocarcinoma cell line, qHTS therapeutic library screen (AID 1346987); further: nearly all actives have a fitted effect of over 65% in size; further: potency means the concentration at half of the fitted maximal effect
Procedure, shortened: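 Human cervical adenocarcinoma KB-8-5-11 cells, selected in colchicine to over-express P-gp and assayed without it, were exposed for 72 h to titrated compounds. An ATP-based luminescent viability signal gave AC50.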

[2] = Primary qHTS for inhibitors of nuclear receptor binding SET domain protein 2 (NSD2) in an isogenic RCH-ACV NSD2 p.E1099K mutant (9B) (AID 1645876); further: potency means the concentration at half of the fitted maximal effect; nearly all actives have a fitted effect of over 70% in size
[3] = Primary qHTS for inhibitors of nuclear receptor binding SET domain protein 2 (NSD2) in an RCH-ACV wild type WT cells (2C) (AID 1645877); further: potency means the concentration at half of the fitted maximal effect; nearly all actives have a fitted effect of over 70% in size
[4] = target: Glutathione peroxidase 1 (Homo sapiens) (UniProt P07203); assay: Primary qHTS Assay for Inhibitors of Recombinant Selenoprotein Glutathione Peroxidase 1 (GPX1) (AID 1845191); further: nearly all actives have a fitted effect of over 65% in size
Procedure, shortened: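 GPX1 10 nM, GR 100 nM, GSH 1 mM, NADPH 0.5 mM, CHP 0.5 mM (final). 30-min cpd preincubation, RT. Ex340/Em450 read t=0, t=15 min.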

[5] = qHTS drug screen for cell cycle checkpoint inhibitors in PARPi-resistant BRCA-mutant ovarian cancer cell lines. (AID 1963452; calls by dose curve); conditions: PEO1/OlaR viability, CellTiter-Glo luminescence, 96 h, stronger effect = lower value
Procedure, shortened: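 PEO1, PEO4 and PEO1/OlaR ovarian cancer cells, 600 per well, exposed 96 h at 37C to a dilution series. Viability read by CellTiter-Glo luminescence, normalized to DMSO and empty wells; activity summarized as Z-AUC.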

[6] = target: Calcium and integrin-binding protein 1 (Homo sapiens) (UniProt Q99828); assay: Primary qHTS for Identification of Calcium Integrin Binding Protein 1 (CIB1) Competitor (AID 1508620);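 further: GST tagged CIB1 binding a fluorescein labelled alphaIIb integrin peptide tracer; top concentration of the series differs between compounds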
Procedure, shortened: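 Fluorescence polarization competition: CIB1-GST (1 uM final) preincubated with compound 15 min at room temperature, then FITC-labeled alphaIIb peptide (100 nM final) added for another 15 min. Polarization read at Ex 480/Em 540.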

Glutathione peroxidase 1 (Homo sapiens), sequence (P07203 whole entry, looked up): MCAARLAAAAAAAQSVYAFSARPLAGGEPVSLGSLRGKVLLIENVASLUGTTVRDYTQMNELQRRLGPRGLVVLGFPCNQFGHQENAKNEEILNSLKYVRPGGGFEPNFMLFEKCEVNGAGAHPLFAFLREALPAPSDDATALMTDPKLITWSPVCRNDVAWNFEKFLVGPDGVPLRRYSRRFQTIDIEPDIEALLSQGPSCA
Calcium and integrin-binding protein 1 (Homo sapiens), sequence (Q99828 whole entry, looked up): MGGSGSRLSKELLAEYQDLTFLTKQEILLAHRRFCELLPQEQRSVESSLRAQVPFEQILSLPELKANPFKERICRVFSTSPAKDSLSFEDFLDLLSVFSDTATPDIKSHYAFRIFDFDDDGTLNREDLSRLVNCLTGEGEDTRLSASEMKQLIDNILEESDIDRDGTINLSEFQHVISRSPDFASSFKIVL

| SMILES | Potency [1] | Potency [2] | Potency [3] | outcome [4] | Z-AUC [5] | Z-AUC ([5]; measured here: PEO1 parental Z-AUC) | Z-AUC ([5]; measured here: PEO4 Z-AUC) | outcome [6] |
| --- | --- | --- | --- | --- | --- | --- | --- | --- |
| CN[C@@H]1C[C@H]2O[C@@](C)([C@@H]1OC)n1c3ccccc3c3c4c(c5c6ccccc6n2c5c31)C(=O)N[C@H]4O | 841 nM (active) | 21.5 nM (active) | 30.3 nM (active) | inactive [at 9.52 µM] | -0.878 (inactive) | -0.367 | -0.638 | – |
| Cc1ccc(NS(=O)(=O)c2cc3c(cc2N[C@@H](C)CO)NC(=O)CC3)cc1C | inactive | – | – | – | – | – | – | inactive |
